Test [1] can be described thus: Nuclear factor erythroid 2-related factor 2/antioxidant responsive element (Nrf2/ARE) small molecule agonists: qHTS cell viability counter screen in human keratinocytes (AID 1919968; active = well fitted curve in the direction sought with a large enough effect in the repeat runs; an effect the other way counts as inactive or inconclusive; note: nearly all actives have a fitted effect of over 55% in size; note: potency is the fitted concentration of half-maximal effect). The gist of the method: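 Stably transfected HaCaT (KeratinoSens), 1,500/well. Test agents in DMSO were applied for 23 h, 37 C/5% CO2. CellTiter-Fluor was incubated 1 h before the fluorescence read.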
On the technique in general: In qHTS, concentration-response curves come from the screen itself.

In test [2] the target is Gonadotropin-releasing hormone receptor (Homo sapiens) (UniProt P30968). Nature of the test: Human gonadotropin-releasing hormone receptor (GnRHR) small molecule agonists, calcium flux assay in GnRHR-HEK293 cells (AID 1920063). Note: nearly all actives have a fitted effect of over 35% in size. The gist of the method: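 Stable human GnRHR HEK293 line. 18 h plating, then calcium dye for 1 h at 37 C. Agonist-mode compound addition from DMSO stocks; fluorescence monitored 3 min.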
(In general: A change in cytosolic calcium serves as a functional read-out for many receptors and channels.)

The nature of test [3]: G protein-coupled receptor (GPCR) small molecule agonists, calcium flux assay: HEK293 wild type cell line counter screen (AID 1920065). The gist of the method:
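Following 18 h incubation at 37 C/5% CO2, plates got calcium dye for 1 h; compounds, ATP or DMSO were then pinned in and fluorescence followed kinetically (480/540 nm).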

A short description of test [4]: p53 small molecule agonists, cell-based qHTS assay with human liver microsomes (AID 1963577). The gist of the method:
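Compounds act here after metabolic activation: human liver microsomes and NADPH, both at 0.5 mg/mL final, were co-added to p53RE-bla cells. Incubation ran 16 h at 37 C, followed by LiveBLAzer detection.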

The nature of test [5]: p53 small molecule agonists, cell-based qHTS assay with rat liver microsomes (AID 1963578). The gist of the method:
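Read-out is beta-lactamase reporter fluorescence (LiveBLAzer, 2 h, room temperature, dark) in p53RE-bla cells treated 16 h at 37 C with compound, rat liver microsomes and NADPH, both 0.5 mg/mL final.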

A short description of test [6]: p53 small molecule agonists, cell-based qHTS assay with human liver microsomes: qHTS cell viability counter screen (AID 1963579). Note: nearly all actives have a fitted effect of over 45% in size. The gist of the method:
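Cells carrying the p53 response-element beta-lactamase reporter are treated for 16 h at 37 C with test compounds in the presence of human liver microsomes and NADPH (both 0.5 mg/mL final); ATP-based CellTiter-Glo luminescence then reports viability.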

Test [7] in a line: p53 small molecule agonists, cell-based qHTS assay with rat liver microsomes: qHTS cell viability counter screen (AID 1963580). Note: nearly all actives have a fitted effect of over 45% in size. The gist of the method: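 After the beta-lactamase ratio was read, CellTiter-Glo was added to the same wells and luminescence measured at 30 min; cells had been treated 16 h at 37 C with compounds, rat liver microsomes and NADPH (0.5 mg/mL final each).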

Test [8] can be described thus: p53 small molecule agonists, cell-based qHTS assay: qHTS cell viability counter screen (AID 1963581). Note: nearly all actives have a fitted effect of over 45% in size. The gist of the method:
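qHTS counter screen: 16 h compound exposure at 37 C of p53RE-bla HCT-116 cells (4,000 per well, seeded 5 h prior), cell viability by ATP luminescence.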

The nature of test [9]: p53 small molecule agonists, cell-based qHTS assay (AID 1963582; active = well fitted activation curve with a large enough effect in the signal ratio in the repeat runs, not every such curve was filed as active; the % refers to the signal ratio). The gist of the method: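 Measured: fluorescence from cleaved LiveBLAzer substrate. System: p53RE-bla cells, 16 h compound treatment at 37 C, 2 h substrate step at room temperature.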
Test [10] has as its target 5-hydroxytryptamine receptor 2A (Homo sapiens) (UniProt P28223). Kind of test: 5-hydroxytryptamine receptor 2A (HTR2A) small molecule antagonists, cell-based qHTS assay (AID 1963586). Note: nearly all actives have a fitted effect of over 45% in size. Note: potency is the fitted concentration of half-maximal effect. The gist of the method:
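CHO cells stably expressing human HTR2A were plated for 18 h at 37 C, then loaded with calcium dye for 1 h. Compounds were preincubated 5 min at room temperature before DOI (4 nM solution) was added. Kinetic fluorescence was read for 3 min.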

Test [11] has the same target. Kind of test: 5-hydroxytryptamine receptor 2A (HTR2A) small molecule agonists, cell-based qHTS assay (AID 1963587). Note: nearly all actives have a fitted effect of over 30% in size. Note: potency is the fitted concentration of half-maximal effect. The gist of the method: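 CHO cells stably expressing human HTR2A, plated 18 h, loaded with calcium dye 1 h at 37 C. Agonist mode: compounds added and intracellular calcium fluorescence recorded kinetically for 2 min at 1 sec intervals.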
In test [12] the target is Muscarinic acetylcholine receptor M1 (Homo sapiens) (UniProt P11229). Nature of the test: Cholinergic receptor muscarinic 1 (CHRM1) small molecule antagonists, cell-based qHTS assay (AID 1963588). Note: nearly all actives have a fitted effect of over 40% in size. Note: potency is the fitted concentration of half-maximal effect. The gist of the method:
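Compounds were tested at 15 concentrations in three independent runs. Dye-loaded CHRM1-CHO cells were exposed 5 min at room temperature before stimulation by acetylcholine added at 50nM. Intracellular calcium was read kinetically on FDSS for 3 min.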

For test [13] the target is unchanged. Nature of the test: Cholinergic receptor muscarinic 1 (CHRM1) small molecule agonists, cell-based qHTS assay (AID 1963589). Note: nearly all actives have a fitted effect of over 35% in size. The gist of the method:
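Kinetic fluorescence (1 s intervals) of calcium-sensitive dye in human M1 CHO cells after compound addition; cells pre-incubated 18 h at 37 C/5% CO2 and dye-loaded 1 h.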

For test [14], the target named is D(2) dopamine receptor (Homo sapiens) (UniProt P14416). Nature of the test: Dopamine D2 receptor (DRD2) small molecule antagonists, cell-based qHTS assay (AID 1963595; active = well fitted inhibition curve with a large enough effect in the signal ratio in the repeat runs, with a control signal flat; the % refers to the signal ratio). The gist of the method:
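Stable D2 receptor HEK293 line, 24 h after seeding. Compound preincubated 10 min, then quinpirole (12 nM) with forskolin analogue NKH477 (200 nM), 30 min, room temperature. Detection by time-resolved FRET of cAMP.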

Test [15] concerns the target KiSS-1 receptor (Homo sapiens) (UniProt Q969F8). Kind of test: Human kisspeptin (KISS1R) small molecule agonists, calcium flux assay in KISS1R-HEK293 cells (AID 1920064; active = well fitted curve in the direction sought with a large enough effect in the repeat runs; an effect the other way counts as inactive or inconclusive). The gist of the method: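 After overnight (18 h) culture at 37 C/5% CO2, human KISS1R-HEK293 cells received calcium dye for 1 h, then test compound; emission at 540 nm (excitation 480 nm) was tracked for 3 min.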

The nature of test [16]: cAMP Responsive Elements (CRE) small molecule agonists, cell-based qHTS assay (AID 1963590). The gist of the method:
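Test agents in DMSO were incubated 3 h at 37 C/5% CO2 with CRE-bla HEK 293T cells seeded 18 h earlier; LiveBLAzer B/G FRET substrate was added and read after 2 h at room temperature.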

Test [17] has as its target Beta-2 adrenergic receptor (Homo sapiens) (UniProt P07550). Kind of test: Adrenergic beta2 receptor (ADRB2) small molecule antagonists, cell-based qHTS assay (AID 1963592). Note: nearly all actives have a fitted effect of over 50% in size. Note: potency is the fitted concentration of half-maximal effect. The gist of the method: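 Assay format: CHO-ADRB2 cells, 18-20hr seeding at 37C/5% CO2, then compound plus 1nM isoproterenol agonist mix for 0.5hr RT. Homogeneous time-resolved fluorescence cAMP detection after 1hr, expressed as 665/615 nm ratio.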

The target is the same in test [18]. Nature of the test: Adrenergic beta2 receptor (ADRB2) small molecule agonists, cell-based qHTS assay (AID 1963593).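 Note: CHO cells stably overexpressing human ADRB2.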 The gist of the method:
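CHO cells stably over-expressing ADRB2 were plated overnight at 37C, then dosed with compounds plus a stimulation mix containing 100uM IBMX and 25uM Ro-20-1724 for 0.5hr at room temperature. cAMP was measured by HTRF competition, 1hr.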

The target in test [19] is D(2) dopamine receptor (Homo sapiens) (UniProt P14416). Nature of the test: Dopamine D2 receptor (DRD2) small molecule agonists, cell-based qHTS assay (AID 1963594). Note: nearly all actives have a fitted effect of over 35% in size. The gist of the method:
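HEK293 cells stably expressing human DRD2, pre-treated with PDE inhibitor Ro20-1724 (0.1 mM final) and compound 10 min at room temperature, then stimulated with NKH477 (200nM […]) for 30 min. cAMP read by HTRF (665/620 nm).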

A short description of test [20]: cAMP Responsive Elements (CRE) small molecule antagonists, cell-based qHTS assay (AID 1963591; active = well fitted inhibition curve with a large enough effect in the signal ratio in the repeat runs, not every such curve was filed as active; the % refers to the signal ratio). The gist of the method: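 Reporter line CRE-bla HEK 293T in dialyzed-FBS DMEM; cells preincubated 18 h, treated 3 h with compound plus NKH477 (0.25 uM final); LiveBLAzer FRET, 2 h RT.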

Results filed as inconclusive are left out. Active and inactive are the calls of the source. Unless noted, calls come from the whole dose curve.

For ten molecules, Potency results are on record in PubChem BioAssay (Tox21).

Chain of Beta-2 adrenergic receptor (Homo sapiens) (P07550 whole entry, looked up): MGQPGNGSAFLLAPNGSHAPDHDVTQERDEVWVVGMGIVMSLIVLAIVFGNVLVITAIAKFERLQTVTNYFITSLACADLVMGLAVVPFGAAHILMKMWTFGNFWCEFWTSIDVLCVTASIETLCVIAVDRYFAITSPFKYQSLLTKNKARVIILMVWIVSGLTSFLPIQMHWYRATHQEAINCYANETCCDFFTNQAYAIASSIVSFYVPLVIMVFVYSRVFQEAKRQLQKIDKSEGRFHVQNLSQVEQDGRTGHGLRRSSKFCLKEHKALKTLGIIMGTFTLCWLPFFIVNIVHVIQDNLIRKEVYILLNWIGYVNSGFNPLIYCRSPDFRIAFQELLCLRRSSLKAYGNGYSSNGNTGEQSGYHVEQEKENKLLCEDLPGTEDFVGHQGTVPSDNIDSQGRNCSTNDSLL
Chain of Muscarinic acetylcholine receptor M1 (Homo sapiens) (P11229 whole entry, looked up): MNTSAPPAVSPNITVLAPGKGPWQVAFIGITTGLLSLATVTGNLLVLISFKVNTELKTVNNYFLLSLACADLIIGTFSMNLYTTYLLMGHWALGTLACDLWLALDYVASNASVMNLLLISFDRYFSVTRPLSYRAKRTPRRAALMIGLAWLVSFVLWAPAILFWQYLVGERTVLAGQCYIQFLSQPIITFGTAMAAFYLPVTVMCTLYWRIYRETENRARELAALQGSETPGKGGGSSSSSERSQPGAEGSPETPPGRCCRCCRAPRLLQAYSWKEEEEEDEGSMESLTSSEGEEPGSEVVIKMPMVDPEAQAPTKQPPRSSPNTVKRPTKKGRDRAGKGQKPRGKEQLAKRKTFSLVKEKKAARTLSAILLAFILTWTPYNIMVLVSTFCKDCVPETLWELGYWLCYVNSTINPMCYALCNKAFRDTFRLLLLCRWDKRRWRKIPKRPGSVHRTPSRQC
Chain of 5-hydroxytryptamine receptor 2A (Homo sapiens) (P28223 whole entry, looked up): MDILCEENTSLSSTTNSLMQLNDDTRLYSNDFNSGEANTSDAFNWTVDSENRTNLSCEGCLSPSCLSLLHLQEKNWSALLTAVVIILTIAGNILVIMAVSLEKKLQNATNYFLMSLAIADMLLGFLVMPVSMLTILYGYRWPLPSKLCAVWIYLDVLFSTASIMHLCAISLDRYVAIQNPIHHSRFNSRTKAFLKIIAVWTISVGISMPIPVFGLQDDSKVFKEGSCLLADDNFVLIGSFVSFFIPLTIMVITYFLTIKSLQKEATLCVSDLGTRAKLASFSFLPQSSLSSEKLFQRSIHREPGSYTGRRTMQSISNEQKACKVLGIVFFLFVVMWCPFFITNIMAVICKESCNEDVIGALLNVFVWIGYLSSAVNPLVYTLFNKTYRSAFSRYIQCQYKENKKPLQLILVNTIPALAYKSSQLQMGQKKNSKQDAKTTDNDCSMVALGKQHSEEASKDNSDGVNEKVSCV
Chain of D(2) dopamine receptor (Homo sapiens) (P14416 whole entry, looked up): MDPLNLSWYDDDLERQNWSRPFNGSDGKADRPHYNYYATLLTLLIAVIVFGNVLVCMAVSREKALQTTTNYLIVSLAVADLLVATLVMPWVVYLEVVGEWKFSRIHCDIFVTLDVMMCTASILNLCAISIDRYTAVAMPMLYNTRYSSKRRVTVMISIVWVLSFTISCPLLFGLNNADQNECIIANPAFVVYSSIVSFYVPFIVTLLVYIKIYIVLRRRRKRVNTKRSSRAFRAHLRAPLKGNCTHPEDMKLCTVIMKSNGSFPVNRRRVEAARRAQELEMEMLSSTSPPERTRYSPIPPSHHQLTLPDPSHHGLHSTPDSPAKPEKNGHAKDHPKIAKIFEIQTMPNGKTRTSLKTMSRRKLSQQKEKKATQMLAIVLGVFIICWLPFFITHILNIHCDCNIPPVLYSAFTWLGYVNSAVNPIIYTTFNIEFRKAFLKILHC
Chain of Gonadotropin-releasing hormone receptor (Homo sapiens) (P30968 whole entry, looked up): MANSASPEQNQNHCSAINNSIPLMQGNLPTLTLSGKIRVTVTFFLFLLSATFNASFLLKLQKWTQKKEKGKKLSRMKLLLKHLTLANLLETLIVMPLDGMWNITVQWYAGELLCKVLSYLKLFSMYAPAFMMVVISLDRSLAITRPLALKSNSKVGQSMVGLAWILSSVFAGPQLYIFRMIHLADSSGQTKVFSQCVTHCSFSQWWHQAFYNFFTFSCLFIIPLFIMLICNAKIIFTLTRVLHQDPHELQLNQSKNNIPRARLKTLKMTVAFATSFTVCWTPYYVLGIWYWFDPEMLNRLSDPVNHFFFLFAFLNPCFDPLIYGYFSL
Chain of KiSS-1 receptor (Homo sapiens) (Q969F8 whole entry, looked up): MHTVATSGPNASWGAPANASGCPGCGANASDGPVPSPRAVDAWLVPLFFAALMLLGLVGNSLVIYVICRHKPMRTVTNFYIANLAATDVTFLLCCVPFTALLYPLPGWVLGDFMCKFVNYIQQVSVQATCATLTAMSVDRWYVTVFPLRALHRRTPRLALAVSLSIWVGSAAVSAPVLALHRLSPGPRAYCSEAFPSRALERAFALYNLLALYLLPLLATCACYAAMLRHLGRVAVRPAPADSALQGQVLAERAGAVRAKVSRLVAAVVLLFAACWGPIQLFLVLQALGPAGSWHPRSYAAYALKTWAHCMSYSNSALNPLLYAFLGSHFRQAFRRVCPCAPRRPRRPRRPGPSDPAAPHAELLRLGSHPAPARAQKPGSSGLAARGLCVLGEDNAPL

Regarding `CC(C)COC(=O)c1ccc(O)cc1`, the Potency result in test [1], in test [2], in test [3], in [4], in test [5] and in test [6] was “inactive” throughout. Further, the Potency result in [7], in test [8], in [9], in test [10], in [11] and in test [12] was “inactive” throughout. Besides, the Potency result in [13] and in test [14] was “inactive” each time.

Turning to `CC(C)NCC(O)COc1ccc(CCOCC2CC2)cc1` (centres undefined), the Potency entry in [1], in test [2], in test [15], in test [6], in [7] and in test [8] was “inactive” in each case. The Potency result in test [9], in test [11], in [12], in test [13], in [16] and in test [14] was “inactive” each time.

In the case of `O=C(O)COc1nn(Cc2ccccc2)c2ccccc12`, the Potency result in test [1], in test [2], in test [3], in test [5], in [6] and in test [7] was “inactive” throughout. The Potency result in [10], in test [11], in test [12], in test [13], in [17] and in [18] was “inactive” in each case. Also, the Potency entry in test [19] and in test [14] was “inactive” in each case.

For `CC1=C(C/C=C(\C)CCC[C@H](C)CCC[C@H](C)CCCC(C)C)C(=O)c2ccccc2C1=O`, the Potency entry in test [1], in test [2], in test [3], in [6], in test [7] and in test [8] was “inactive” throughout. Also, the Potency result in test [9], in test [10], in test [11], in test [12], in test [13] and in test [16] was “inactive” in each case. Moreover, the Potency result in test [20], in [17], in test [19] and in [14] was “inactive” each time.

Take `COc1cccc(CCc2ccccc2OCC(CN(C)C)OC(=O)CCC(=O)O)c1` (centres undefined): the Potency result in test [1], in test [2], in test [3], in test [6], in test [7] and in [8] was “inactive” each time. Further, the Potency entry in test [11], in test [12], in test [13], in test [16], in test [20] and in [14] was “inactive” each time. Further, the Potency in test [10] is 7.29 µM (active); in test [17], 4.73 µM (active).

For `C=CCOC(=O)CCC1CCCCC1`, the Potency result in test [1], in test [15], in test [3], in [4], in test [5] and in test [6] was “inactive” in each case. The Potency entry in test [7], in test [8], in test [9], in [10], in test [11] and in [12] was “inactive” in each case. The Potency entry in [13], in test [16], in test [20], in test [17], in test [18] and in [19] was “inactive” throughout. Besides, the Potency entry in [14] is “inactive”.

Turning to `NC1(c2ccc(-c3nc4ccn5c(=O)[nH]nc5c4cc3-c3ccccc3)cc2)CCC1`, the Potency in [1] is 29.8 µM (active); in test [11], 26.8 µM (active); in [12] it was 2.9 µM (active). The Potency entry in [2], in test [3], in test [4], in [5], in [6] and in test [7] was “inactive” throughout. Also, the Potency result in test [8], in test [9], in test [10], in [13], in test [17] and in [19] was “inactive” in each case. Besides, the Potency entry in test [14] was “inactive”.

With `Cn1c(N)nc2nc[nH]c2c1=O`, the Potency result in test [1], in test [2], in [3], in test [4], in test [5] and in test [6] was “inactive” each time. The Potency entry in test [7], in test [10], in [11], in test [12] and in test [13] was “inactive” throughout.

On to `CCCCCCCC/C=C/CCCOC(C)=O`, for which the Potency result in test [1], in test [2], in test [3], in test [5], in test [7] and in test [8] was “inactive” each time. Besides, the Potency entry in test [9], in [10], in test [11], in test [12], in test [13] and in test [16] was “inactive” in each case. Moreover, the Potency entry in test [20], in test [17] and in test [19] was “inactive” each time.

Consider `CCOC(=O)OC(C)OC(=O)[C@@H]1N2C(=O)[C@@H](NC(=O)[C@H](N)c3ccccc3)[C@H]2SC1(C)C` (some centres undefined), for which the Potency result in test [1], in test [2], in test [3], in test [7], in [11] and in [12] was “inactive” in each case. Besides, the Potency result in [13] and in test [14] was “inactive” throughout.
